From the supplement of paper PMC11417369 come the findings set out here.

In all, about 25,000 sequences were measured (“ln(normalized median fluorescence intensity)”: median about 9.7, highest 2% from about 11 on). The sample as a whole holds a higher share of the highest values than the screen did.

The subject of this test is PfAP2-HC AP2 domain (GST-tagged). The test can be described thus: gcPBM binding intensity (ln(normalized median fluorescence intensity)); higher = stronger DNA binding. The method, boiled down:
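Each value is the highest Masliner-normalised natural-log median intensity across replicate spots of either orientation of a probe. The probes were primer-extended double-stranded 36-bp intergenic genomic sequences on an Agilent 4 × 180k array, alongside negative controls, exposed for 1 h to GST-tagged P. falciparum DNA-binding domains expressed in E. coli. Bound protein was picked up with Alexa488 anti-GST antibody and scanned at 488 nm.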
In the case of “ATTATCAAAAAAAAAAAAAAAAAAAAAAAAAAAAAA [CACACA_negctrl_site1118]”, the “gcPBM binding intensity (ln)” value came to 8.87. Then “TGGTAATACCCATACACACACACATACCCATATATA [CACACA_site5509]”, with 10.3; and “ATGATGTGCTTTAAAAGTACTTAAGTTATATTCTTT [XGTACX_site7127]”, with 9.7. As for “TATGGTATATACAACACACACACATATGTATAAATA [CACACA_site6562]”, the “gcPBM binding intensity (ln)” value came to 10.5. With “TACTAAGAATTAATATAACAAAATAAAAAAAAAAAA [XGTACX_negctrl_site346]”, the “gcPBM binding intensity (ln)” value was 9.44. With “ATAAAATGGGCAAACACACACAAAAAAAAGATATAT [CACACA_site1648]”, the “gcPBM binding intensity (ln)” value amounted to 10.3. On to “TATATATATATATATACACACATATATATATTTATA [CACACA_site627]”, for which the “gcPBM binding intensity (ln)” value was 10.2. The figure for “CATACACCCGGACACACACACACACCCATATATAAT [CACACA_site4494]” is 10.5; for “GAAAAACAAATATATTAACACACAAACATATAAACA [CACACA_site9315]” it is 10.2; for “ATATGTCACTTGTATACACACATATAGATTTCAATC [CACACA_site7519]” it is 9.94.

In the case of “TTTTTATTTGGTTGTGTACACATATATATATATATA [CACACA_site5844]”, the “gcPBM binding intensity (ln)” value worked out at 9.84. Then “ATATATTGATATATGTGTACATAGCTTATTTCATTT [XGTACX_site1800]”, with 9.74; and “AACTTGTATATATACACACACACACTATCTTTTTTT [CACACA_site8601]”, with 10.9.

As to “TTTTACCTAAATATCACACATATTTAAATATATATA [CACACA_site5597]”, the “gcPBM binding intensity (ln)” value was determined as 9.57.

As to “CAAAAGGATAGGCACACACACACACCCATATATATA [CACACA_site2199]”, the “gcPBM binding intensity (ln)” value was 11.1. For the sequence “TTTTTTTTTATAGCTAAACACACATAAGAATATATG [CACACA_site8282]”, the “gcPBM binding intensity (ln)” value came to 9.61.

On to “TTTTCTAAAAAAAGTTGTACATCTTATTTATATTAT [XGTACX_site295]”, for which the “gcPBM binding intensity (ln)” value turned out to be 9.63.

On to “TAATTTTTTTTTTTTTTTTTTGTACTTCATTTTTAT [CACACA_negctrl_site1395]”, for which the “gcPBM binding intensity (ln)” value was found to be 9.58. The figure for “AAAAAAAAAAAAAACACACACATACAGACAAAAATG [CACACA_site83]” is 11.5. The figure for “TTAATTACATGTAATTGTACTTAATTATAAGACATT [XGTACX_site464]” is 9.52; for “AAGTAAAAAAATAGCACACACACAAAAACACCCACA [CACACA_site1291]” it is 10.8. Then “TATAAACACCCATATAAACACACATATAAACCAACA [CACACA_site8790]”, with 10. As to “AGACAGCGCACAAACACACAAACACCCACCCACATA [CACACA_site451]”, the “gcPBM binding intensity (ln)” value turned out to be 11.3. Then “TTTTGTTTATGTGTGCATTATATTATATTTTTTATT [TGCATGCA_negctrl_site146]”, with 10.1.

With “ACACAAAAATAGTTTTTTATATTGTTAACCTTATAT [XGTACX_negctrl_site123]”, the “gcPBM binding intensity (ln)” value worked out at 9.71. Regarding “TTAATACCCGGACACACACACACAAAATAAAATACA [CACACA_site4296]”, the “gcPBM binding intensity (ln)” value worked out at 10.6. Consider “TATACGCAGAAACACACACACAAAAAAAAAAAAAAA [CACACA_site427]”, for which the “gcPBM binding intensity (ln)” value stood at 10.5.

Consider “AAAAAAAAAAAGAAGGAAACATTTGACCAAAAATAT [GTGCAC_negctrl_site404]”, for which the “gcPBM binding intensity (ln)” value was 9.58. Then “AAAAAAAAAACACGCGCACACACACCCACCCACCCA [CACACA_site8689]”, with 10.9; and “ATTTATTTTTTACATTGTACATATTTATTCCTTTTA [XGTACX_site8028]”, with 9.95. Regarding “GTACCTATTTCATACACACACACACGCAAACAAACA [CACACA_site6590]”, the “gcPBM binding intensity (ln)” value was 11.1. Then “TTTTTATGTTATCAAATAAATATAAATATAATTCAT [CACACA_negctrl_site1522]”, with 9.32; and “ATCAAGCACGGACACACACACACACCCAGACCCCCA [CACACA_site4360]”, with 10.6. Turning to “TATTTTTCTTTATTGGTACACACGAAAAAAAAATTG [CACACA_site3054]”, the “gcPBM binding intensity (ln)” value was determined as 9.53. With “TTTAAAACCTTACATACACACAAATATATATATATA [CACACA_site677]”, the “gcPBM binding intensity (ln)” value turned out to be 10. The figure for “GTTATAAATAAATATACACACATATATAAAATACAT [CACACA_site7146]” is 9.97; for “TTACAAATATTATAAAGTACAAACCAGTAGATTTTG [XGTACX_site2272]” it is 9.63; for “CAAAAAATGAAACACACACACACACCCATAAATAAA [CACACA_site1231]” it is 10.8. The figure for “GTATCAAAAGAATACACACACACATACCTATAAATA [CACACA_site7737]” is 10.8; for “AAAAAATTAAAAATACGTACATATATACATATATAT [XGTACX_site4621]” it is 9.71. Regarding “AAAAAAAAAAAAAATACACACACACCGATATATATA [CACACA_site8142]”, the “gcPBM binding intensity (ln)” value is 10.6. Then “CAACAAAATAAACACACACACACAAACACAAAAAAA [CACACA_site5806]”, with 11.4; and “TGTTAATTATAAATTTGTACTTATTTTTACAAAATA [XGTACX_site6598]”, with 9.48.

Turning to “ACATATATATTTATATGTACATATATTTATATATAT [XGTACX_site7469]”, the “gcPBM binding intensity (ln)” value turned out to be 9.64. Turning to “TATAACATAAAACACACACACATACATACACAAAAA [CACACA_site1804]”, the “gcPBM binding intensity (ln)” value turned out to be 11.

As for “AGCACGCACAGACACACACACATATTTATATTTATA [CACACA_site6291]”, the “gcPBM binding intensity (ln)” value is 10.3.

Take “GGTTCATAATATGGTTGTACATAAATATATATATAT [XGTACX_site7583]”: the “gcPBM binding intensity (ln)” value is 9.86. Then “ATAAAAATTGATTATACACACGCGCACCCACAACAA [CACACA_site3536]”, with 10.3; and “TTTCATTTTTTTACATGTACGCAAAAGTGTGTAGTT [XGTACX_site6582]”, with 9.78.

Take “TATATATATATAATTACACACAATGTTCTATATATA [CACACA_site3235]”: the “gcPBM binding intensity (ln)” value is 9.8. Then “TTTAAATCGTTAAAAACACACAAAAAAAATCAATTA [CACACA_site2519]”, with 9.59; and “TGATTATACGCACGCGCACACACAACCAAAAAAAAA [CACACA_site3537]”, with 10.2; and “CTTATATTAAGTATTACACACATATATATAAATGCA [CACACA_site4581]”, with 9.65. Take “AAAAAAAAAAAAAAAACACACATATATATATATATA [CACACA_site2436]”: the “gcPBM binding intensity (ln)” value was determined as 10.4.

Consider “TATTTATTTATTTATGCATGCATGAATAATTTTTAC [TGCATGCA_site31]”, for which the “gcPBM binding intensity (ln)” value was found to be 9.62.

For “TTTTGAAGTAATACATGTACTTAAATTACTAAAAAA [XGTACX_site1955]”, the “gcPBM binding intensity (ln)” value came to 9.47. The figure for “TAAAAAAAAAAAAAAACACACATATAAATATTTATA [CACACA_site6702]” is 9.61; for “TTTTTTTCTTTTCAAACACACAATTGGTATATATTA [CACACA_site3320]” it is 9.81. “TATATTATTTATAGTAGTACATAAAATATAAATATT [XGTACX_site4417]”: the “gcPBM binding intensity (ln)” value stood at 9.48. The figure for “CGTGGGAGCGGACACACACACACACCCATATATATA [CACACA_site4340]” is 10.4; for “GTATTTTTAAATGACACACACATATATATATATATA [CACACA_site1662]” it is 10.1. Then “CAGGCGTGAAATATACGTACACACATTATTTATATT [XGTACX_site5337]”, with 9.94; and “TGATAAATATGGAGCACACACACATAAACATACATA [CACACA_site420]”, with 10.4; and “AAAACATACATATATACACACATATATATATATATA [CACACA_site1852]”, with 10.3. “TAGAAGCATGGACACACACACATACATACCCATACA [CACACA_site4916]”: the “gcPBM binding intensity (ln)” value turned out to be 11.2.

As to “AAAAAAAATATCTATGCATGTAATATTATGATATTG [TGCATGCA_site546]”, the “gcPBM binding intensity (ln)” value was 9.58. Then “ATAATGAAAAGGAACATACACACCCCATATAAATAT [CACACA_site3442]”, with 10.3. For the sequence “AAAACACGCGGACACACACACACACGCCCACATATA [CACACA_site7105]”, the “gcPBM binding intensity (ln)” value was determined as 10.6. The figure for “ATTATGCACGGACACACACACACACCCCTAAAAAAT [CACACA_site5426]” is 11.4. Regarding “TACACCCATAGACACACACACACGCATAAAAAAAAA [CACACA_site8428]”, the “gcPBM binding intensity (ln)” value was found to be 11.1. The figure for “ATAAAACAAAGACACACACACATACACAAAAAAAAA [CACACA_site7752]” is 10.5; for “AAAAAAAACGGACACACACACATACAAAATATATAT [CACACA_site4910]” it is 10.8; for “TATACAGACAGACACACACACATATATATATATATA [CACACA_site1734]” it is 10.2. Take “TAATTAAAATTATTTATAAATTAGTATATTTCTATA [CACACA_negctrl_site663]”: the “gcPBM binding intensity (ln)” value came to 9.42.

For “AGTATACACAGACACACACACACATATATATATATA [CACACA_site8510]”, the “gcPBM binding intensity (ln)” value stood at 10.9.

For “AACAAATACAGACACACACACACACCCAAAAAAAAA [CACACA_site515]”, the “gcPBM binding intensity (ln)” value was determined as 10.9. Then “AGCACACCCACAAAAACACACACAAAGGTGTTCTTA [CACACA_site8355]”, with 10.5; and “TTTTTTACATCCATAAAACTTTTTCTCTTTTAAAAT [CACACA_negctrl_site1745]”, with 9.43. With “ACAAAAAAAATAAGCACACATATATATATATATATA [CACACA_site816]”, the “gcPBM binding intensity (ln)” value worked out at 9.91. Then “CACGCACGCAGACACACACACACACGCACATATATA [CACACA_site6303]”, with 10.6; and “AAATTCCACGAACACACACACATATAAATAAATAAA [CACACA_site6697]”, with 10.6; and “GATAACATAATATGTTGTACATAAAAATTTTTATCA [XGTACX_site1969]”, with 9.62. The figure for “TATAAAAATAAGCACACACACAAATATAGATTTATT [CACACA_site6558]” is 11.3; for “CATAAATTAAAACACACACACACAAAAAAAAAAAAA [CACACA_site2262]” it is 11.6; for “TGGGAGCACAGACACACACACACACCCATATATATA [CACACA_site335]” it is 10.5. Then “CACAAAAATAAACACACACACATATATATTTATTAT [CACACA_site5923]”, with 11.1; and “AAAATATATACACAAACATGCATATAATAAATAAAT [TGCATGCA_site711]”, with 9.99; and “ATAGACAGCGCACAAACACACAAACACCCACCCACA [CACACA_site8043]”, with 10.1.
